Anthrax LF inh2 – inhibitors of Bacillus anthracis lethal factor protease; actives 0.12% (n = 360,000); AID 588501; inhibition, % at 10 µM; multiplex microsphere protease cleavage assay, LF; P15917; also: plate controls were buffer without enzyme for full effect and enzyme alone for no effect
MazEF act – activators of E. coli MazEF toxin-antitoxin RNase; actives 0.32% (n = 350,000); FAM/BHQ RNA-DNA oligo cleavage fluorescence, 5 h; AID 504720; activation, % at 20 µM; P0AE70; in the data active = activation above about 50%
Target sequence (P0AE70 whole entry, looked up): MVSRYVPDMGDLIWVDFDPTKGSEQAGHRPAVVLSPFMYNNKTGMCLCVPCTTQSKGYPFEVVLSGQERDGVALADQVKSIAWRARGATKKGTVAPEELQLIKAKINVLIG
Bead autofluor – compound fluorescence in toxin protease inhibitor counterscreen | fluorescence intensity (no concentration beside the values) | actives 3.1% (n = 360,000) | compound autofluorescence counterscreen, microsphere flow cytometry; hits give high values | AID 624483; in the data active = fluorescence intensity above about 16000; inconclusive = no clear call, values can overlap the other calls
BoNT A protease – BoNT A light chain protease inhibition | multiplex microsphere protease substrate cleavage, flow cytometry | inhibition, % at 10 µM | actives 0.17% (n = 360,000) | AID 588499; also: plate controls were buffer without enzyme for full effect and enzyme alone for no effect
BoNT-F LC inh – inhibitors of Botulinum neurotoxin F light chain protease. actives 0.22% (n = 360,000). Multiplex microsphere protease cleavage assay, flow cytometry. inhibition, % at 10 µM. AID 588497; in the data active = inhibition above about 35%, passing the limit was not always enough; inconclusive = no clear call, values can overlap the other calls; also: plate controls were buffer without enzyme for full effect and enzyme alone for no effect
Numbers without * were called inactive; ? = inconclusive; / = not tested or not shown; + = active, no number. An excerpt weighted towards active compounds, which were near 3.7% of everything screened. Rule as the data show it, unless noted: active = inhibition above about 30%; inconclusive = no clear call, values can overlap the other calls; inactive = below that.

SMILES	Anthrax LF inh2	MazEF act	Bead autofluor	BoNT A protease	BoNT-F LC inh
Cn1c(SCC(=O)Nc2ccc3nc(SCC(=O)N4CCCC4)sc3c2)nnc1-c1ccc(N)cc1	-7.7	3.8	2361	-0.7	-0.9
COc1cc(OC)c(-c2cc(C(=O)O)ccc2OC)c(OC)c1	-0.6	+	2188	0.1	-4.7
O=C(N1CCOCC1)N1CCCC(c2nc(-c3cccs3)no2)C1 (stereo unspecified)	0.8	-0.7	20689*	0.0	-0.4
Cc1noc(C)c1C(=O)NNc1ccc(C(C)C)cc1	/	10.4	/	/	/
CCOC(=O)Cn1c(CN(Cc2ccccc2)Cc2ccccc2)nc2c1c(=O)n(C)c(=O)n2C	-9.1	-3.5	20766*	2.6	4.3
Cc1ncoc1C(=O)Nc1cccc(Cl)c1	0.5	6.0	16565*	-1.0	-2.9
CS(=O)(=O)Nc1ccc(Cc2ccc(NS(C)(=O)=O)cc2)cc1	0.6	6.0	20871*	-3.6	-6.0
Cc1cc(=O)oc2cc(OCC(=O)NCc3cccnc3)ccc12	-3.2	2.7	23262*	-1.7	-6.1
Cc1ccc(S(=O)(=O)N2C(=O)CCC2C(=O)N2CCCCC2)cc1 (stereo unspecified)	-17.5	11.5	4194	-0.4	?
Cn1c(C(=O)Nc2ccc3c(c2)OCO3)cc2c(=O)n(C)c3ccccc3c21	-3.3	-0.9	5868	-0.2	-4.5
Cc1ccc(NC(=S)N2CCC(N(C)CC3CCCO3)CC2)c(C)c1 (stereo unspecified)	2.3	-4.7	19642*	9.7	12.5
CCNC(=O)C1CCCN(C(=O)c2ccco2)CC1 (stereo unspecified)	-4.6	/	3339	-0.1	-8.7
Clc1cccc(CSc2nccn2-c2ccccc2)c1	-6.1	-1.1	2069	-0.8	13.3
COC(=O)C1(C)CCCC2(C)c3cc(OC)ccc3C(=O)C(Br)C12 (stereo unspecified)	-4.8	5.9	3777	0.4	0.4
CCOC(=O)N1CCN(c2ncnc3nc[nH]c23)CC1	-1.8	2.4	5296	-0.3	-5.3
O=C(N/N=C/c1ccc(N2CCOCC2)o1)c1cccc(C(F)(F)F)c1	-2.6	8.8	24154*	-1.0	-2.9
O=C(Nc1ccccc1Cl)c1cnccn1	-3.2	-2.7	11658	0.3	-5.4
CCCCN(C(=O)CSc1nnnn1C)C1CCS(=O)(=O)C1 (stereo unspecified)	-5.5	10.7	3924	-0.5	-0.7
CCNC(=S)NNC(=O)C(c1ccccc1)c1ccccc1	-6.5	5.6	5328	-0.3	3.2
CCCCn1c(SCC(=O)Nc2cc(C)[nH]n2)nc2ccsc2c1=O	-2.9	0.8	18853*	4.8	1.8
Cn1c(=O)cc(OCCCC(=O)N2CCC3(CC2)OCCO3)c2ccccc21	-6.7	-6.5	4019	-2.5	-10.9
C[C@@H](N)C(=O)NC[C@H]1O[C@@H](n2cnc3c(N)ncnc32)[C@H](O)[C@@H]1O	-0.1	2.2	3377	-0.3	4.1
CC(C)(C)NC(=O)C1c2ccccc2OCC(=O)N1CC(F)(F)F (stereo unspecified)	1.2	/	3990	0.6	3.7
Cc1ccccc1-c1nn[nH]n1	-0.2	-2.2	21118*	-5.0	-4.8
CCc1c(C)c2ccc(OCC(=O)N(C)C)c(C)c2oc1=O	1.3	1.2	21643*	0.9	3.9
SMILES	Anthrax LF inh2	MazEF act	Bead autofluor	BoNT A protease	BoNT-F LC inh
O=C(CNC(=O)Cc1ccccc1)NCC(=O)N1CCCCC1	-0.2	1.3	6083	0.8	-3.4
COc1ccc(C2(CNC(=O)/C=C/c3ccco3)CCCC2)cc1OC	2.4	1.8	19955*	4.7	2.7
O=C1CN(C(=O)c2ccccc2Cl)c2ccccc2N1	3.1	5.0	2983	1.9	44.1*
Cc1ccc(OC(=O)CCC(=O)OCCCC(F)(F)C(F)(F)F)cc1	-0.7	-0.6	24380*	-2.0	-4.4
Cc1cc(C(=O)N2CCC3(CC2)OCCO3)cs1	0.9	3.5	21544*	?	-4.1
O=C(Nc1ccccc1OC(F)F)c1ccccc1	0.8	-2.1	8328	0.3	-0.2
CCCCOc1ccc(CN2CCCCC2)cc1	-1.7	3.1	12284	-1.1	-8.4
Cc1ccc(-c2nnc(SCC(=O)NC3CCCC3)n2N)cc1	-6.9	-0.6	3598	0.3	0.0
CC(Sc1nc2ccccc2c(=O)n1CC1CCCO1)C(=O)Nc1ccc(S(N)(=O)=O)cc1 (stereo unspecified)	10.6	-0.9	?	1.6	0.1
CCCC(=O)NC(Nc1ccc(S(=O)(=O)Nc2cc(C)on2)cc1)(C(=O)OCC)C(F)(F)F (stereo unspecified)	2.7	4.2	8537	0.1	0.5
C[C@H]1CN([C@@H](C)CO)C(=O)c2cc(Br)cnc2O[C@@H]1CN(C)C(=O)Nc1ccc(C(F)(F)F)cc1	-2.5	2.6	3052	-0.2	-5.4
CC1CN(C2CCCCC2)C(=S)N(c2ccccc2)C1=O (stereo unspecified)	0.7	9.0	4046	0.1	-5.7
Cc1cc(C)n(C(=O)c2ccc(Cn3nc(C)c(Br)c3C)o2)n1	-1.5	-16.5	23364*	-0.1	-3.6
CC(=O)Nc1cccc(-c2ccnc3c2CC(C(=O)NCCc2ccccc2)O3)c1 (stereo unspecified)	-4.7	/	3417	0.3	1.6
Clc1ccc(CSc2ncn(-c3ccccc3)n2)cc1	-1.3	-14.8	21528*	-6.4	-8.3
CC1=C(C(=O)Nc2ccccc2C)C(c2ccc(C)o2)N2C(=O)CSC2=N1 (stereo unspecified)	-8.5	-6.3	20714*	4.1	2.9
COc1cc(C2C3=C(CC(C)(C)CC3=O)Nc3c2c(=O)[nH]c(=O)n3Cc2ccccc2)ccc1O (stereo unspecified)	-1.2	-9.6	2134	0.0	2.1
Cc1[nH]c2ccccc2c1/C=C/c1nc2ccccc2c(=O)n1-c1ccc([N+](=O)[O-])cc1	-2.4	589.3*	2518	1.7	5.8
CCc1ccc[n+](-c2nc3ccccc3nc2C(=C=[N-])C#N)c1	-4.6	577.6*	4887	-0.7	7.6
COc1ccc(C(CNC(=O)c2cccc(S(=O)(=O)N3CCOCC3)c2)N2CCCC2)cc1 (stereo unspecified)	-0.3	8.1	8558	-2.2	-2.2
COC(=O)/C=c1\sc2n(c1=O)C(C)=CC(C)(C)N=2	-6.7	-5.4	19740*	2.7	1.5
CN1C(=O)/C(=C/c2ccc(OCc3cccc(F)c3)cc2)NC1=S	1.2	2.7	3701	-1.0	19.0
OC(CNC1CCCC1)COc1c(F)cc(Br)cc1F (stereo unspecified)	-3.8	4.0	16538*	0.3	-0.4
COc1ccc(S(=O)(=O)N(C)C[C@H]2OCCCC[C@H](C)Oc3ccc(N(C)C)cc3C(=O)N([C@H](C)CO)C[C@@H]2C)cc1	-3.9	3.0	3354	0.2	3.1
CCOc1ccc(C2c3[nH]c4ccccc4c3C[C@H]3C(=O)N(C4CC4)CC(=O)N23)cc1OC (stereo partly specified)	-5.0	-3.7	3864	-0.7	-2.5
SMILES	Anthrax LF inh2	MazEF act	Bead autofluor	BoNT A protease	BoNT-F LC inh
COc1ccc(NC(=O)CSc2nc3ccsc3c(=O)n2CCC(=O)O)c(OC)c1	0.1	2.7	5284	-0.3	-1.0
COc1ccccc1OCc1nc2ccccc2[nH]1	-2.5	-0.9	17050*	-1.4	-5.2
Cn1c(-c2cccc(Br)c2)cnc1NCc1cccnc1	-2.1	0.2	23394*	-2.1	-3.6
CCCCCn1c(SCC(=O)c2ccccc2)nc2cc(C(=O)NCC3CCCO3)ccc2c1=O (stereo unspecified)	-2.7	-7.7	4705	-0.4	2.7
Cc1cn(C(=O)c2ccccc2)c(=S)n1-c1ccc(Cl)cc1	-3.1	3.0	17230*	-1.6	-1.7
COC(=O)c1sc(N)c(C(=O)OC)c1COC(=O)c1c(C)noc1C	-6.2	4.7	20148*	5.5	10.3
